Screens (PubChem BioAssay)
PINK1 expr mod – modulators of PINK1 expression; PINK1 immunofluorescence, high-content cytometry, 24 h; Potency, µM (top dose mostly 76.6 µM), hits mostly activators; actives 0.2% (n = 410,000); active = well fitted activation curve with a large enough effect; inconclusive = small, poorly fitted or top-dose-only effect; cell line not stated here; also: nearly all actives have a fitted effect of over 65% in size
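Measures PINK1 amount and localization on or inside mitochondria by immunofluorescence. Stable cells get compounds at 5 concentrations for 24 hours before fixation and staining; CCCP controls included.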
KB-3-1 cytotox – KB-3-1 parental cell cytotoxicity | KB-3-1 viability, CellTiter-Glo ATP luminescence, 72 h | Potency, µM (titrated, usually from 46.1 µM), most hits filed as cytotoxic | actives 1.4% (n = 400,000); also: nearly all actives have a fitted effect of over 60% in size
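Cytotoxicity in the drug-sensitive parental line KB-3-1 was scored as loss of CellTiter-Glo luminescence following 72 h incubation with compound. Values come from curve fitting of normalized concentration-response data.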
MCF10A rerep – inducers of DNA re-replication in MCF 10A breast cells; MCF 10A DNA re-replication, Hoechst nuclear intensity, 48 h; Potency, µM (highest dose often 46.1 µM), usual class: activators; actives 2.9% (n = 350,000); AID 624296; also: nearly all actives have a fitted effect of over 50% in size
SW480 rereplic – inducers of DNA re-replication in SW480 colon cancer cells; SW480 DNA re-replication, Hoechst DNA content imaging, 48 h; Potency, µM (series often up to 46.1 µM), actives largely listed as activators; actives 1.8% (n = 340,000); AID 624297; also: nearly all actives have a fitted effect of over 55% in size
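Cells (250 per well) received 23 nL compound or DMSO by pin tool and were kept 48 hr at 37 C, 5% CO2. Nuclei were then stained with Hoechst for 40 min and scanned for DNA content.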
KB-V1 cytotox – KB-V1 MDR subline cytotoxicity; KB-V1 MDR cells viability, CellTiter-Glo, 72 h; Potency, µM (highest dose often 46.1 µM), hits mostly cytotoxic; actives 3.4% (n = 400,000); AID 1347076; also: nearly all actives have a fitted effect of over 60% in size
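Compound-treated KB-V1 multidrug-resistant cells, 72 h, 37 degrees C; viability by CellTiter-Glo. Fitted qHTS curves give the values.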
Large screens that a line does not name were inactive; ! = not confirmed by another sample. Shown are actives, neighbours in structure and some others; about 6.7% of the full set was active somewhere. Unless noted, calls follow the shape of the dose curve; as a rule, active = well fitted curve in the direction sought with a large enough effect; inconclusive = small, poorly fitted or top-dose-only effect, or another doubt; inactive = no such curve, though single readings can be large; an effect the other way counts as inactive or inconclusive.

Cc1ccccc1CNc1ncnc2c1ncn2C1OC(CO)C(O)C1O (centres undefined)	none (no result: PINK1 expr mod, KB-3-1 cytotox, KB-V1 cytotox)
CC(C)Cc1nn2cc(-c3cccc(Br)c3)nc2s1	none (no result: MCF10A rerep, SW480 rereplic)
O=S(=O)(c1ccc(Cl)cc1)N1CCCC(c2nc(-c3ccc(F)cc3)no2)C1 (centres undefined)	none
O=C(CN(Cc1ccccc1)S(=O)(=O)c1ccc(F)cc1)NCCC1=CCCCC1	KB-V1 cytotox inconclusive
COc1cc2c3nnc(-c4ccc(F)cc4)c-3cn(Cc3cccc(F)c3)c2cc1OC	PINK1 expr mod inconclusive, KB-3-1 cytotox inconclusive, MCF10A rerep inconclusive, SW480 rereplic 6.5µM
Cc1ccc(CNC(=O)C2CCC(=O)N2Cc2ccc(F)cc2)cc1 (centres undefined)	none
CCOC(=O)c1cc(-c2ccccc2)n(CCC(=O)NCCc2ccc(C)cc2)c1C	none (no result: KB-3-1 cytotox, MCF10A rerep, SW480 rereplic, KB-V1 cytotox)
Cc1ccc(Nc2ccc3cc(S(=O)(=O)N4CCC(C)CC4)ccc3n2)c(Cl)c1	none (no result: MCF10A rerep, SW480 rereplic)
O=[N+]([O-])c1ccc(Sc2cc[n+]([O-])c3ccccc23)c([N+](=O)[O-])c1	SW480 rereplic 0.82µM, KB-V1 cytotox inconclusive
COCCn1c(=O)c(-c2ccc(F)cc2)nc2cnc(OC)nc21	none (no result: KB-3-1 cytotox, MCF10A rerep, SW480 rereplic, KB-V1 cytotox)
Cc1nn(-c2ccccc2)c(N2CCCC2)c1/C=N/NC(=S)Nc1ccc(F)cc1	KB-3-1 cytotox inconclusive, SW480 rereplic 5.8µM
CCC(=O)Nc1cccc(NC(=O)c2ccc(C)c([N+](=O)[O-])c2)c1	KB-V1 cytotox 15µM
COc1ccc(Oc2coc3cc(OC(=O)N4CCOCC4)ccc3c2=O)cc1	none
COc1cccc(C(=O)Oc2ccccc2/C=C\C(=O)c2cc3ccccc3o2)c1	KB-3-1 cytotox inconclusive, MCF10A rerep 0.58µM, SW480 rereplic inconclusive
Cc1c2ccncc2cc2c1[nH]c1ccccc12	KB-3-1 cytotox inconclusive, MCF10A rerep 16µM, SW480 rereplic 23µM, KB-V1 cytotox inconclusive
C[C@@H]1CC=C[C@H]2[C@H]1C(=O)N(Cc1ccccc1)[C@H]2c1ccc(-c2ccoc2)cc1F	MCF10A rerep 18.4µM
Cc1ccc(S(=O)(=O)N2CCCCC2)cc1NC(=O)CSc1nnc(C2CC2)n1C	none
CCc1ccccc1NS(=O)(=O)c1ccc2[nH]cc(C(=O)NC3CCCC3)c(=O)c2c1	KB-3-1 cytotox 14.6µM!, MCF10A rerep inconclusive, KB-V1 cytotox inconclusive
Clc1ccc(SCCCCn2ccnc2)cc1	MCF10A rerep 10.3µM
O=C1NC[C@@H](CCCCN2C[C@H](Cc3ccc(O)cc3)N(Cc3ccccc3)C(=O)C2=O)N(CCc2ccc(O)cc2)C1=O	KB-V1 cytotox inconclusive (no result: MCF10A rerep, SW480 rereplic)
CCC(=O)Nc1ccc2nc(SCCOc3ccc(C)cc3)sc2c1	none (no result: MCF10A rerep, SW480 rereplic)
CCC(=O)OCC(=O)c1cc(C)n(-c2ccc(Br)cc2)c1C	KB-3-1 cytotox inconclusive, KB-V1 cytotox 14.6µM
Cc1ccc(S(=O)(=O)Cn2nnnc2C(CC(C)C)N2CCN(C3CCCC3)CC2)cc1 (centres undefined)	KB-V1 cytotox inconclusive
Cc1ccc(NC(=O)CN2C(=O)C3(SCC(=O)N3c3cccc(Cl)c3)c3ccccc32)cc1C (centres undefined)	KB-V1 cytotox 10µM (no result: MCF10A rerep, SW480 rereplic)
CCCNS(=O)(=O)c1ccc(CCC(=O)NCc2ccco2)cc1	none
CC(NS(=O)(=O)c1cccc(C(=O)NCc2ccncc2)c1)c1ccccc1 (centres undefined)	KB-V1 cytotox inconclusive
Cc1ccc(NC(=O)Nc2nnc(N(C)C3CCCCC3)s2)c(Cl)c1	none (no result: MCF10A rerep, SW480 rereplic)
COc1cccc(NC(=O)CN(C)C(=O)Cc2ccc3c(c2)CCC3)c1	KB-V1 cytotox 15µM
CCCNC(=O)C1(C)CCN(Cc2ccc(-c3ccccc3)o2)C1 (centres undefined)	none (no result: MCF10A rerep, SW480 rereplic)
Cc1ccc(S(=O)(=O)c2nc(-c3cccs3)oc2N2CCC(C(N)=O)CC2)cc1	none
CCc1cc(C(=O)Cc2ccc(F)cc2)c(O)cc1O	PINK1 expr mod inconclusive, KB-3-1 cytotox inconclusive, KB-V1 cytotox 16.4µM
CCOc1ccc(S(=O)(=O)N2CC(=O)Nc3ccccc32)cc1	KB-3-1 cytotox inconclusive, MCF10A rerep inconclusive, SW480 rereplic 14.6µM, KB-V1 cytotox inconclusive
COc1cc(-c2cc(O)c(-c3ccc4ccccc4n3)c(=O)[nH]2)cc(OC)c1OC	KB-3-1 cytotox inconclusive, MCF10A rerep 12µM, SW480 rereplic 21µM, KB-V1 cytotox inconclusive
COC(=O)c1sc2nc(CSc3ccc(Br)cc3)[nH]c(=O)c2c1C	MCF10A rerep 14.6µM
C=CCn1c(-c2cccn(Cc3cccc(Cl)c3)c2=O)n[nH]c1=S	KB-V1 cytotox 23µM
CCOC(=O)c1c(NC(=O)C(C)Sc2cn(CCNC(=O)c3ccc(OC)cc3)c3ccccc23)sc2c1CCC2 (centres undefined)	none (no result: MCF10A rerep, SW480 rereplic)
CCOCC(=O)Nc1ccc(-c2cn3c(C)csc3n2)cc1	none (no result: MCF10A rerep, SW480 rereplic)
CN1C(=O)C2(Oc3ccccc3C3CC(c4ccccc4)=NN32)c2ccccc21 (centres undefined)	SW480 rereplic inconclusive, KB-V1 cytotox 18µM
COc1ccccc1-c1cc(C(F)(F)F)nc(NCc2cccs2)n1	MCF10A rerep inconclusive, KB-V1 cytotox 21µM
CCOc1cc(/C=C2\SC(=N)N(c3nccs3)C2=O)ccc1OCCN1CCOCC1	SW480 rereplic inconclusive, KB-V1 cytotox 7.31µM
C/C(=N\NC(=O)c1ccc(CN(C)S(=O)(=O)c2ccc(C)cc2)cc1)c1ccc(OC(F)F)cc1	KB-3-1 cytotox 10µM, MCF10A rerep inconclusive, KB-V1 cytotox 2.6µM
CSc1ccc(CN2CCC(Cc3ccccc3)CC2)cc1	KB-3-1 cytotox inconclusive
COC(=O)c1sccc1-c1ccc(C(=O)Nc2cccc(Cl)c2)o1	MCF10A rerep inconclusive, KB-V1 cytotox 16µM
Cc1cccn2c(=O)c(/C=C(\C#N)C(=O)NC3CCS(=O)(=O)C3)c(Oc3ccc(F)cc3)nc12 (centres undefined)	KB-3-1 cytotox inconclusive, MCF10A rerep inconclusive, SW480 rereplic inconclusive
CC(C)n1c(N2CCN(S(=O)(=O)c3cccc([N+](=O)[O-])c3)CC2)nc2ccccc21	KB-V1 cytotox 18µM
CCCNS(=O)(=O)c1ccc(CCC(=O)N2CCN(c3ccc(F)cc3)CC2)cc1	KB-3-1 cytotox inconclusive, KB-V1 cytotox 9.2µM
COc1ccc(-c2nnc3n2N=C(C)CS3)cc1	none
COc1ccc(Cl)cc1NC(=O)C1CCCN(c2cc(C)nc3ncnn23)C1 (centres undefined)	none
CCN(CC)c1nc2ccccc2nc1C(C#N)C(=O)NCCCOC (centres undefined)	KB-3-1 cytotox inconclusive, SW480 rereplic inconclusive, KB-V1 cytotox inconclusive
Cc1ccc2c(c1)c1c(n2CC(O)Cn2nc(C)c(Br)c2C)CCCC1 (centres undefined)	PINK1 expr mod inconclusive, KB-3-1 cytotox inconclusive, MCF10A rerep 23µM, KB-V1 cytotox 21µM
CC1(C)CC(=O)C2=C(C1)NC1=C(C(=O)c3ccccc31)C2c1ccc(O)cc1 (centres undefined)	none
CCn1c(C)c(C)c2cc(C(=O)N3CCc4ccccc4C3)ccc21	KB-3-1 cytotox 13µM, MCF10A rerep 3.66µM, SW480 rereplic inconclusive, KB-V1 cytotox inconclusive
Cn1cc(-c2csc(C(O)c3ccc(F)cc3)n2)cn1 (centres undefined)	none (no result: MCF10A rerep, SW480 rereplic)
COC(=O)c1ccc(NC(=O)c2cc(S(=O)(=O)N3CCc4ccccc43)cn2C)cc1	none (no result: KB-3-1 cytotox, MCF10A rerep, SW480 rereplic, KB-V1 cytotox)
